The source of these data is paper PMC8384837, “Expanding the binding specificity for RNA recognition by a PUF domain”.

Changes are numbered by the printed parent chain.

Test in all cases: yeast three-hybrid, YBZ-1, SC-Leu-His + 0.5 mM 3-AT, 4 days
Details in all cases: tags: N-Gal4 AD-HA kept; label: inside an RPR1-promoter hybrid RNA with tandem MS2 sites; ssRNA

For one assay, the target named is T1, PUM1 PUF domain R6-HWW (Homo sapiens, UniProt Q14671 828-1176, N1043H;Y1044W;Q1047W).
T1 sequence: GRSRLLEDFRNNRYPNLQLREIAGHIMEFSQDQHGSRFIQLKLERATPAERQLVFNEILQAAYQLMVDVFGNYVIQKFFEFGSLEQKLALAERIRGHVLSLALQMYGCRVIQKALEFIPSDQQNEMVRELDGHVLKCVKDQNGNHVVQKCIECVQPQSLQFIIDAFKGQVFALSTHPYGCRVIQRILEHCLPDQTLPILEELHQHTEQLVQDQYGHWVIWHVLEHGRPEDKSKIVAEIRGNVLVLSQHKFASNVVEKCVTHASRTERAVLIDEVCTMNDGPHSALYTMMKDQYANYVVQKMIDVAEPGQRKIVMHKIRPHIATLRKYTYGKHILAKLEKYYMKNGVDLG
Put shortly: (§1)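 The interaction score is the log change in how often each variant appears, from input to selection. Frequencies came from PCR-amplified, Illumina-sequenced repeat regions of Pumilio-1 PUF domain libraries grown in strain YBZ-1 (LexA–MS2 coat fusion, HIS3 reporter) alongside matching RNA elements. Input plates were SC-Leu and selection plates were SC-Leu-His + 0.5 mM 3-AT, each for four days, and the log2 calculation used a pseudocount of 1 where a variant was absent.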

The target of another assay is T2, PUM1 PUF domain R6-NWL (Homo sapiens, UniProt Q14671 828-1176, Y1044W;Q1047L).
T2 sequence: T1 sequence with H216N, W220L
In a few lines: as §1

A further assay concerns the target PUM1 PUF domain R3-GPR (Homo sapiens, UniProt Q14671 828-1176, C935G;R936P;Q939R). Put shortly:
as §1

The target of another assay is PUM1 PUF domain R3-IWG (Homo sapiens, UniProt Q14671 828-1176, C935I;R936W;Q939G). In a few lines:
as §1

The target in a further assay is PUM1 PUF domain R2-VWW (Homo sapiens, UniProt Q14671 828-1176, N899V;Y900W;Q903W). Put shortly: as §1
The target of a further assay is PUM1 PUF domain R2-FWW (Homo sapiens, UniProt Q14671 828-1176, N899F;Y900W;Q903W). In a few lines:
as §1

The next assay deals with PUM1 PUF domain R1-QCR (Homo sapiens, UniProt Q14671 828-1176, S863Q;R864C;Q867R). Put shortly:
as §1

The target in the next assay is PUM1 PUF domain R1-SYK (Homo sapiens, UniProt Q14671 828-1176, R864Y;Q867K). In a few lines:
as §1

The target of another assay is PUM1 PUF domain R7-RRN (Homo sapiens, UniProt Q14671 828-1176, S1079R;N1080R;E1083N). Put shortly: as §1
The target in a further assay is PUM1 PUF domain R5-RQN (Homo sapiens, UniProt Q14671 828-1176, C1007R;R1008Q;Q1011N). In a few lines:
as §1

Sequence of PUM1 PUF domain R3-IWG (Q14671 828-1176 C935I/R936W/Q939G): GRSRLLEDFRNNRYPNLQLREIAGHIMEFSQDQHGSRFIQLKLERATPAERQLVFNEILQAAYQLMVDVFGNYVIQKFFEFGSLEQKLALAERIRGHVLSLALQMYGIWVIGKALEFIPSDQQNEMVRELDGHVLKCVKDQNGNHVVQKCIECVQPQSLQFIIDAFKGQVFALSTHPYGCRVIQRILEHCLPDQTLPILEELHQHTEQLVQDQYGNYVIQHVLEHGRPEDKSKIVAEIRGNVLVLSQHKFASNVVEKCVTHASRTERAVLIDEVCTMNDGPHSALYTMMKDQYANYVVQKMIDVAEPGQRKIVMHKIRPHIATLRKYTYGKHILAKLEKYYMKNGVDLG
Sequence of PUM1 PUF domain R3-GPR (Q14671 828-1176 C935G/R936P/Q939R): as the sequence (Q14671 828-1176 C935I/R936W/Q939G) above, with I108G, W109P, G112R counted along it

On to “GGCUAGAACUAGUGGAUCCCCCGGCGCCCGGCGGCUCGAGCCCGGGUAAGUGUAAAUAGUCUGCAUGCCGCCGGGCGCCAUGCCUGCAGGUCGACUCUAGAAAACAUG”, for which the binding signal with PUM1 PUF domain R6-HWW is 4.93 log2 enrichment (interaction score); in the assay with PUM1 PUF domain R6-NWL, 5.32 log2 enrichment (interaction score); in the assay with PUM1 PUF domain R3-GPR, 0.81 log2 enrichment (interaction score); in the assay with PUM1 PUF domain R3-IWG, 5.45 log2 enrichment (interaction score).

As for “GGCUAGAACUAGUGGAUCCCCCGGCGCCCGGCGGCUCGAGCCCGGGUAAGUGUAAAAAGUCUGCAUGCCGCCGGGCGCCAUGCCUGCAGGUCGACUCUAGAAAACAUG”, the binding signal with PUM1 PUF domain R2-VWW was 2.5 log2 enrichment (interaction score); with PUM1 PUF domain R2-FWW it was 4.3 log2 enrichment (interaction score).

On to “GGCUAGAACUAGUGGAUCCCCCGGCGCCCGGCGGCUCGAGCCCGGGUAAGUGUAAAUCGUCUGCAUGCCGCCGGGCGCCAUGCCUGCAGGUCGACUCUAGAAAACAUG”, for which the binding signal with PUM1 PUF domain R1-QCR is 2.48 log2 enrichment (interaction score); with PUM1 PUF domain R1-SYK, 2.72 log2 enrichment (interaction score).

As for “GGCUAGAACUAGUGGAUCCCCCGGCGCCCGGCGGCUCGAGCCCGGGUAAGUUUAAAUAGUCUGCAUGCCGCCGGGCGCCAUGCCUGCAGGUCGACUCUAGAAAACAUG”, the binding signal with PUM1 PUF domain R7-RRN is 4.89 log2 enrichment (interaction score).

Take “GGCUAGAACUAGUGGAUCCCCCGGCGCCCGGCGGCUCGAGCCCGGGUAAGUGUAAGUAGUCUGCAUGCCGCCGGGCGCCAUGCCUGCAGGUCGACUCUAGAAAACAUG”: the values for the binding signal in the assay with PUM1 PUF domain R3-GPR and with PUM1 PUF domain R3-IWG were 1.82 log2 enrichment (interaction score) and 5.3 log2 enrichment (interaction score), respectively.

On to “GGCUAGAACUAGUGGAUCCCCCGGCGCCCGGCGGCUCGAGCCCGGGUAAGUGUGAAUAGUCUGCAUGCCGCCGGGCGCCAUGCCUGCAGGUCGACUCUAGAAAACAUG”, for which the binding signal in the assay with PUM1 PUF domain R5-RQN is 1.54 log2 enrichment (interaction score).

For “GGCUAGAACUAGUGGAUCCCCCGGCGCCCGGCGGCUCGAGCCCGGGUAAGUGUCAAUAGUCUGCAUGCCGCCGGGCGCCAUGCCUGCAGGUCGACUCUAGAAAACAUG”, the binding signal with PUM1 PUF domain R5-RQN was 4.58 log2 enrichment (interaction score).

Take “GGCUAGAACUAGUGGAUCCCCCGGCGCCCGGCGGCUCGAGCCCGGGUAAGUGUAACUAGUCUGCAUGCCGCCGGGCGCCAUGCCUGCAGGUCGACUCUAGAAAACAUG”: in the assay with PUM1 PUF domain R3-GPR, the binding signal was 1.8 log2 enrichment (interaction score).

On to “GGCUAGAACUAGUGGAUCCCCCGGCGCCCGGCGGCUCGAGCCCGGGUAAGUCUAAAUAGUCUGCAUGCCGCCGGGCGCCAUGCCUGCAGGUCGACUCUAGAAAACAUG”, for which the binding signal with PUM1 PUF domain R7-RRN is 3.94 log2 enrichment (interaction score).

Consider “GGCUAGAACUAGUGGAUCCCCCGGCGCCCGGCGGCUCGAGCCCGGGUAAGUGUAAAUUGUCUGCAUGCCGCCGGGCGCCAUGCCUGCAGGUCGACUCUAGAAAACAUG”, for which the binding signal in the assay with PUM1 PUF domain R1-QCR is 1.4 log2 enrichment (interaction score).

For “GGCUAGAACUAGUGGAUCCCCCGGCGCCCGGCGGCUCGAGCCCGGGUAAGUGAAAAUAGUCUGCAUGCCGCCGGGCGCCAUGCCUGCAGGUCGACUCUAGAAAACAUG”, the binding signal with PUM1 PUF domain R6-NWL was 2.34 log2 enrichment (interaction score).

Turning to “GGCUAGAACUAGUGGAUCCCCCGGCGCCCGGCGGCUCGAGCCCGGGUAAGUGUAAUUAGUCUGCAUGCCGCCGGGCGCCAUGCCUGCAGGUCGACUCUAGAAAACAUG”, the binding signal with PUM1 PUF domain R3-GPR was 3.57 log2 enrichment (interaction score); in the assay with PUM1 PUF domain R3-IWG, 3.86 log2 enrichment (interaction score).
